Compounds with a hit are over-represented: about 1.4% of the library has one in this group of screens.
EPAC2 agonist – agonists of human EPAC2 (RAPGEF4). Potency, µM (top dose mostly 154 µM), without a hit: at the highest dose activation, usual class: activators. Q8WZA2. actives 0.079% (n = 360,000). EPAC2 activation, biochemical qHTS; response scale: 100% = 6.5 mM cAMP response; also: potency is read from the fitted curve at half-maximal effect; nearly all actives have a fitted effect of over 50% in size
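Setup: EPAC2 100 nM, labeled Rap1B complex 250 nM, free GDP 50 uM. Compound titrations pinned in, brief spin, 5 min room temperature incubation. Kinetic fluorescence read over 30 min, normalized to 6.5 mM cAMP.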
EPAC1 ag – EPAC1 (human) agonism | Potency, µM (titrated, usually from 154 µM), for inactives: at the top dose activation, most hits filed as activators | O95398 | actives 0.073% (n = 360,000) | EPAC1 agonist qHTS, biochemical assay; response scale: 100% = response to 6.5 mM cAMP; also: potency is read from the fitted curve at half-maximal effect; nearly all actives have a fitted effect of over 60% in size
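Fluorescent GDP-exchange assay: 100 nM EPAC1 with 250 nM Rap1B preloaded with BODIPY-GDP and 50 uM GDP; compounds tested as concentration series, 5 min at room temperature, then read every 5 min for 30 min (ex 480/em 540 nm); normalized to 6.5 mM cAMP.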
KCNH2 3.1 block – inhibitors of human KCNH2 3.1 potassium channel isoform. U2OS KCNH2 3.1, thallium flux FluxOr; hits give low values. activity change, % (tested at about 1.8 µM). actives 0.95% (n = 340,000);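 active = maximum activity change below -70%; inconclusive = maximum activity change from -70% to -50%; inactive = maximum activity change above -50%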;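 also: thallium influx rate constant from kinetic fluorescence after stimulation buffer; % is scaled to controls: 0 for no effect and ±100 for the full control effect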
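Normalized rate constant (relative to positive and negative DMSO controls) derived from a 2 min kinetic fluorescence read after stimulation; U2OS cells expressing the 3.1 isoform via virus at 1.77 x 10^8 /mL.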
EPAC1 antag – antagonists of human EPAC1; O95398; EPAC1 GEF assay, Rap1b-BODIPY-GDP exchange fluorescence; Potency, µM (titrated, usually from 115 µM), for the others: at the top dose activity change, negative = inhibition, actives largely listed as inhibitors; actives 0.14% (n = 360,000); AID 720709;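 also: potency is read from the fitted curve at half-maximal effect; plate controls were vehicle for no effect and positive control for full effect; nearly all actives have a fitted effect of over 50% in size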
EPAC2 antag – blocks human EPAC2 exchange factor. Q8WZA2. EPAC2 GEF exchange of Rap1B-BODIPY-GDP, fluorescence. Potency, µM (doses to about 114 µM), for inactives: at the highest dose activity, negative = inhibition, most hits filed as inhibitors. actives 0.18% (n = 360,000). AID 720708; also: potency is read from the fitted curve at half-maximal effect; % is scaled to controls: 0 for no effect and ±100 for the full control effect; nearly all actives have a fitted effect of over 45% in size
KCNH2 WT inh – KCNH2 (human, wildtype) channel inhibition | actives 0.37% (n = 340,000) | U2OS, BacMam KCNH2, thallium flux FluxOr; hits give low values | activity change, % at 1.84 µM | Q12809 | AID 720551;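 active = maximum activity change below -70%; inconclusive = maximum activity change between -70% and -50%; inactive = maximum activity change above -50%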; also: % is scaled to controls: 0 for no effect and ±100 for the full control effect
Target sequence (Q12809 whole entry, looked up): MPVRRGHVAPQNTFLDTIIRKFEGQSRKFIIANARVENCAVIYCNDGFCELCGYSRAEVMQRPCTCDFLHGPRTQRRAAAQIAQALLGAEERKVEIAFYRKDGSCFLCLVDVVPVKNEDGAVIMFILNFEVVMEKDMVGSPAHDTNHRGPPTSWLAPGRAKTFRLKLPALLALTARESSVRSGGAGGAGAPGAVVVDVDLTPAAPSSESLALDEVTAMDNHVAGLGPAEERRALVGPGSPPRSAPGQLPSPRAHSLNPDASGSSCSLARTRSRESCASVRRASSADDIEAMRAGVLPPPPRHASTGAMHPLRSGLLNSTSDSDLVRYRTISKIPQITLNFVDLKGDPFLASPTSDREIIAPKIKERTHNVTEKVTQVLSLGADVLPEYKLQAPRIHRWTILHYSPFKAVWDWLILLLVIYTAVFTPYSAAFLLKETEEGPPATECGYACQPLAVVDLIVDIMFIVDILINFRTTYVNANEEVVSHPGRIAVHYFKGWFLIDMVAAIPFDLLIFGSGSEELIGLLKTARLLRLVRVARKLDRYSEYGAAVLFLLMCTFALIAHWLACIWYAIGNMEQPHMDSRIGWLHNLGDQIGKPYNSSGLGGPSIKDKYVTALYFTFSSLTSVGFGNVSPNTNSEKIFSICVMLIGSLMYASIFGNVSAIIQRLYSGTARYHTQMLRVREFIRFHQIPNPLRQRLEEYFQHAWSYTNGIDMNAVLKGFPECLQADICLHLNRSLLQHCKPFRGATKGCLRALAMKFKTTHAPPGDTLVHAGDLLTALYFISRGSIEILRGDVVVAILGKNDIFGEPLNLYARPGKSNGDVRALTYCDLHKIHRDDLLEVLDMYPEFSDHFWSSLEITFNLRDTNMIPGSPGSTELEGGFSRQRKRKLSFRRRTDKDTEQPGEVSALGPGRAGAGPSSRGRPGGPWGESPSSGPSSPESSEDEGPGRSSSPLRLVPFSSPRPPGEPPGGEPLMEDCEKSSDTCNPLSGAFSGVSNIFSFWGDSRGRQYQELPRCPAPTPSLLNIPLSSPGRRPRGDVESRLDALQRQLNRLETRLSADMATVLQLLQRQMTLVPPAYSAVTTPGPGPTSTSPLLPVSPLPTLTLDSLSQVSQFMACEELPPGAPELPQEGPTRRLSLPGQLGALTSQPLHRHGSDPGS
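U2OS cells transduced with wild-type KCNH2 virus are loaded with FluxOr dye for 45 min, and thallium flux is measured in kinetic reads before and after stimulation buffer. Rate constants are normalized to DMSO controls.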
* marks the source's active call; other numbers are inactive results; ? = inconclusive; . = not tested or not shown. Unless noted, calls follow the shape of the dose curve; as a rule, active = well fitted curve in the direction sought with a large enough effect; inconclusive = small, poorly fitted or top-dose-only effect, or another doubt; inactive = no such curve, though single readings can be large; an effect the other way counts as inactive or inconclusive.

SMILES | EPAC2 agonist | EPAC1 ag | KCNH2 3.1 block | EPAC1 antag | EPAC2 antag | KCNH2 WT inh
CC1(C)C(=O)Nc2ccccc2N1C(=O)COC(=O)c1cccnc1Cl | 2% | 5% | 36 | -13% | 0% | 10
Nc1nc2ccc(Cl)cc2cc1C(=O)NCCc1c[nH]c2ccccc12 | 26% | 5% | . | -22% | -14% | .
Cc1ccc(S(=O)(=O)N2CCOCC2)cc1NC(=O)COC(=O)CNC(=O)c1ccccc1 | -1% | -17% | -98* | 0% | 12% | 6
O=[N+]([O-])c1ccc(OCC(O)CN(C2CCCCC2)C2CCCCC2)cc1 (stereo not given) | 8% | 4% | -106* | -25% | -4% | -70*
COc1ccc(C(CCNCc2ccc(N(C)C)cc2)c2ccccc2)cc1 (stereo not given) | 3% | 11% | -85* | -4% | 5% | -30
COc1cccc(C2Nc3ccccc3NC3=C2C(=O)CC(C)(C)C3)c1OC (stereo not given) | -2% | -5% | 0 | 1% | 19% | -5
CC(=O)C1=CCC(c2ccc(Cl)cc2)N(S(=O)(=O)c2ccccc2C)C1 (stereo not given) | 12% | 10% | . | -10% | 3% | .
CC(C)c1ccc(C(=O)N2CCCCC2c2cc(C(=O)NCc3cccnc3)no2)cc1 (stereo not given) | 16% | -2% | . | -9% | -21% | .
CCN(CC)c1ccc(/C=C(\C#N)C(=O)c2ccc(Br)cc2)cc1 | 100µM* | 112µM* | -35 | 141% | 123% | ?
O=C(COC(=O)c1ccccc1Cl)NC(=O)NCc1ccccc1 | 17% | -2% | -226* | -10% | -17% | -139*
CC(C)C(=O)NC(c1cccs1)c1cc([N+](=O)[O-])c2cccnc2c1O (stereo not given) | -1% | 11% | -2 | -22% | -12% | 6
COCCCNCCCCOc1ccc(OCc2ccccc2)cc1 | 6% | 2% | -77* | 1% | -8% | 47
OC1(c2ccc(Br)cc2)CCN(Cc2cccc(Br)c2)CC1 | 8% | 10% | -76* | 3% | -6% | 26
COc1ccccc1C(=O)Nc1c(C(=O)N(CCN(C)C)Cc2ccco2)oc2ccccc12 | 10% | 1% | -15 | -13% | -1% | -37
O=C(CC(c1ccccc1)c1ccccc1)Nc1ccc(Cl)cn1 | 6.3µM* | 16% | 16 | -9% | -15% | 2
O=C(Cc1ccsc1)N1CCN(S(=O)(=O)c2ccccc2F)CC1 | -4% | 7% | 10 | -2% | 7% | 0
Cc1ccc(Cl)c(OCCCCN(C)Cc2ccccc2)c1 | 5% | -10% | -18 | 5% | 5% | 35
COc1ccc(C2=Nc3ccc(C)cc3C(c3ccccc3)N2CC(=O)NN)cc1 (stereo not given) | 6% | 4% | -190* | 5% | 7% | -16
COc1ccccc1NS(=O)(=O)c1cccc(-n2c(O)c(C=Nc3ccccc3C(=O)O)c3ccccc3c2=O)c1 | 2% | 5% | -11 | 56µM* | ? | -11
Cc1ccc(C(=O)NC(=S)Nc2ccc(CN3CCCCC3)cc2)c(C)c1 | 4% | -5% | -73* | 5% | 11% | 27
CCCC(C)Sc1nc2c([nH]1)c(=S)n(C)c(=O)n2C (stereo not given) | -6% | -2% | -15 | -4% | 0% | -157*
CC1(C(=O)NS(=O)(=O)c2cccc(F)c2)CCN1C(=O)CC1CCCC1 (stereo not given) | 6% | -5% | . | -5% | 10% | .
Cc1nn(CC(=O)NCCc2cccs2)c(=O)c2cc3ccccc3n12 | -6% | 3% | -12 | -1% | -14% | 9
